# Reference: the OligoGym collection
# Biological target: APOL1
# Assay: pooled miR-30 sensor sort-seq; sequence = guide strand
# Conditions: shRNA
row,Sequence,sensor-assay potency score (higher = more potent)
1,TCAAGCTCACTTTTCAACCGAG,-0.112
2,TTCATTAACCCTCTCCACCTGT,-0.144
3,TAACTCTTGGGCTTTCTCCATT,-0.755
4,TATCCAACTGTTCTAACTCTTG,-1.08
5,TTGTCTTTCATGATCATTTGTC,0.325
6,TTGTCTTGCAAGGTTGTCCAGA,-0.407
7,TATCGTGCCAGTTTTTGTCTTT,-0.367
8,TTTGAGGATCTCCAGTATCTGT,-1.27
9,TTAGTCTAAAGTAAACTGCTTC,-0.132
10,TTTTGTTGCACCCTCGCTCCAG,-0.279
11,TTTGTTGCACCCTCGCTCCAGC,-0.393
12,TAGCTTCTCCTCCAGCTCCTGA,-0.925

# Biological target: APTX
# Assay: as above
# Conditions: shRNA
row,Sequence,sensor-assay potency score (higher = more potent)
1,TATAGAATCACTGTTGCCTGAT,0.198
2,TTTCTTATCAGTGATCTTGGTC,-0.281
3,TTGCTGTCGAGAACATTTCTTA,-0.631
4,TGGAAGTCTGATTCGCTGGTGC,-0.603
5,TCAGTGATCTTGGTCTCTGGGC,-0.249
6,TATCAGTGATCTTGGTCTCTGG,-0.564
7,TTATCAGTGATCTTGGTCTCTG,-0.647

# Biological target: ARF4
# Assay: as above
# Conditions: shRNA
row,Sequence,sensor-assay potency score (higher = more potent)
1,TTTATCAAACATGTCCTTGGTT,0.237
2,AATTTTATCAAACATGTCCTTG,-0.486
3,TTATCAAACATGTCCTTGGTTA,-0.479
4,TTGACAGCCAGTCAAGTCCTTC,-0.84
5,TAATTCTATCTTGACCACCAAC,-1.26
6,ATCTTGACCACCAACATCCCAT,-0.565
7,TTATACAGAATGGTTGTCTTGC,0.842
8,AATTTTGTTGTAACAAGCCTAG,-0.535
9,TTGTCTTGCCAGCAGCATCCAA,-0.778
10,TTTATCTGTCATTTCACTGATG,-0.303
11,TTCTGTTACGAAGAGACTGAAG,-1.25
12,TACAGAATGGTTGTCTTGCCAG,-0.56
13,TTCTATCTTGACCACCAACATC,-1.78
14,TACTGTGAAACAAATGTTCTTA,0.474
15,TTGAACATACCATGTTCTGTTA,-0.718
16,TTCCACATTAAAACCAATGGTA,-0.547
17,TAGCATTTGGCAAATCCTGTTT,-0.434
18,TTTTCTGCAGCTCATCTGCTAC,-0.921
19,TTTCACGATCGTTGCTATCTAC,0.0471
